Sampled rows, rich in hits. Any-hit rate of the full collection: about 31%.
CYP2C9 activ = increases human cytochrome P450 2C9 activity; activation factor at 5 µM; hit rate 1.4% among 96,000; AID 1024; recombinant CYP2C9, luciferin-H conversion, luminescence; active compounds read high; factor 1 = untreated enzyme, 0 = blocked; P11712;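 active = activation factor of 2 or more for CYP2C9 at a 5 µM dose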;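 also: 0 = sulfaphenazole-blocked wells and 1 = vehicle-only wells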
Target sequence (P11712 whole entry, looked up): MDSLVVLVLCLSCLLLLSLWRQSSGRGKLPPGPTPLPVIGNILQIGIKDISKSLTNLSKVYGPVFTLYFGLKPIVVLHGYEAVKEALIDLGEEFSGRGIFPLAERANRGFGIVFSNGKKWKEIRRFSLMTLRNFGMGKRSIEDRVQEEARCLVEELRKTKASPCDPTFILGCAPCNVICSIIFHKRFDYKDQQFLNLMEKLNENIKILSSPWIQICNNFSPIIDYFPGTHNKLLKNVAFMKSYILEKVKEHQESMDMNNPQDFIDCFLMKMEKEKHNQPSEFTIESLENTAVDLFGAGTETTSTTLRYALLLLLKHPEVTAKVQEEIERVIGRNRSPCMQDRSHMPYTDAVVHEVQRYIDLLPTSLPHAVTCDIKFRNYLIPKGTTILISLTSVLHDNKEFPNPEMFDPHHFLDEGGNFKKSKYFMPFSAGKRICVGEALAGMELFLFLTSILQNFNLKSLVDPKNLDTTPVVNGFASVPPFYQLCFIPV
CYP2C19 inhib = inhibitors of human CYP2C19 | P33261 | CYP2C19 Supersomes, luciferin-H EGE luminescence, 30 min | inhibition, % at 5 µM | hit rate 21% among 96,000 | AID 778;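 active = CYP2C19 inhibition above a set limit at 5 µM in the primary screen, cut at about 50% in these data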;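 also: plate controls were negative control wells for no effect and 2.5 mM tranylcypromine positive control for full effect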
CYP2C19 activ = cytochrome P450 2C19 (human) activation; P33261; recombinant CYP2C19, luciferin-H EGE luminescence; active compounds read high; 0 = fully inhibited enzyme, 1 = untreated enzyme; activation factor at 5 µM; 96,000 tested, under 10 active; AID 1025;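 active = activation factor of at least 2 at 5 µM in the primary screen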;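 also: 0 = wells with 2.5 mM tranylcypromine and 1 = vehicle-only wells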
CYP2C9 inh = inhibitors of human CYP2C9; CYP2C9 Supersomes, luciferin-H conversion, luminescence; hit rate 20% among 96,000; P11712; inhibition, % at 5 µM; AID 777;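 active = blocking of liver enzyme CYP2C9 beyond about 50% at 5 µM, limit read from the data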
Numbers without * were called inactive.

SMILES | CYP2C9 activ | CYP2C19 inhib | CYP2C19 activ | CYP2C9 inh
CCOC(=O)c1sc(=S)n(-c2cc(OC)ccc2OC)c1N | 0.8 | 17.0 | 0.8 | 23.1
Cc1nnc(NC(=O)CSc2ccccn2)s1 | 1.1 | -5.4 | 1.1 | -12.9
CCOC(=O)c1c(N2CCCCC2)c2ccccc2[nH]c1=O | 1.2 | -8.1 | 1.1 | -16.9
COC(=O)CCN(C(=O)C1C2CC3CC(C2)CC1C3)c1ccccn1 (stereo unspecified) | 0.9 | -9.9 | 1.1 | 5.3
CCOC(=O)C1CCN(S(=O)(=O)c2ccc(-n3cnnn3)c(C)c2)CC1 | 1.1 | 14.9 | 0.9 | -13.7
CCOC(=O)C1CCCN(C/C(O)=C(\C#N)c2nc(-c3ccccc3)cs2)C1 (stereo unspecified) | 0.7 | 45.0 | 0.6 | 30.8
CC(C)(C)Nc1nc(NC(C)(C)C)nc(-n2ccnc2)n1 | 0.4 | 35.7 | 0.6 | 62.8*
CC(C)(C)C1=Nn2c(nnc2-c2ccccc2F)SC1 | 0.6 | 78.4* | 0.2 | 42.9
Cc1csc(NC(=O)CCS(=O)(=O)c2ccc(Br)cc2)n1 | 0.1 | 41.5 | 0.6 | 85.3*
CC1CCc2sc3ncn4nc(C(=O)NCc5ccco5)nc4c3c2C1 (stereo unspecified) | 0.9 | -1.6 | 1 | 12.5
CC(C)(C)c1ccc(OC(=O)c2ccc3nsnc3c2)cc1 | 0.7 | 0.4 | 1 | 29.0
CCOC(=O)C(Oc1ccc(=O)n(-c2ccccc2)n1)C(C)=O (stereo unspecified) | 1 | 56.3* | 0.4 | -2.4
CCOc1ccccc1OCCCC(=O)N1CCN(S(=O)(=O)c2ccc(C)cc2)CC1 | 0.5 | 86.0* | 0.1 | 46.5
CC(C)(C)c1ccc(/C=N/NC(=O)Cc2c[nH]c3ccccc23)cc1 | 0.3 | 27.6 | 0.7 | 74.0*
CN(CCC#N)C(=O)CSc1ncnc2sc(-c3ccccc3)cc12 | 0.5 | 40.0 | 0.6 | 50.5*
C=CCn1c(=O)/c(=C/c2ccc(F)cc2)s/c1=C(\C#N)c1nnc2n1CCCCC2 | 0.6 | 10.8 | 0.9 | 41.0
O=C(CCc1c[nH]c2ccccc12)NCc1ccc2c(c1)OCO2 | 0.8 | 91.8* | 0.1 | 19.0
CCOC(=O)c1cc2ccccc2n1CCN(CC)CC | 1.2 | 34.8 | 0.7 | -24.1
COc1cc2c(cc1OC)CN(S(C)(=O)=O)CC2 | 0.9 | 8.6 | 0.9 | 7.5
CCCNc1nc(OCC(F)(F)F)nc(OCC(F)(F)F)n1 | 0.9 | 34.0 | 0.7 | 13.6
O=C1C(=O)N(CNc2ccccn2)c2ccccc21 | 1.1 | 9.2 | 0.9 | -5.0
COc1cccc(NC(=O)N2CCN(c3cccc(C)c3C)CC2)c1 | 2* | 17.9 | 0.8 | -102.1
COC(=O)C1=C2SC(C)C(=O)N2C(N)=C(C#N)C1c1ccc(OC)c(OC)c1 (stereo unspecified) | 0.4 | 28.6 | 0.7 | 56.3*
CCN(CC)S(=O)(=O)c1cc(C(=O)Oc2cccc(-c3cnc4ccccc4n3)c2)ccc1Br | 0.5 | 64.4* | 0.4 | 47.4
CCN1C(=Nc2ccc(Cl)cc2)SC/C1=C\C(=O)OC | 0.9 | 16.0 | 0.8 | 8.8
SMILES | CYP2C9 activ | CYP2C19 inhib | CYP2C19 activ | CYP2C9 inh
C=CCNC(=O)NC(=O)COC(=O)COc1ccc(Br)cc1F | 1 | -3.1 | 1 | 0.2
Cc1ccc(C(=O)Nc2nc3ccccc3s2)s1 | 0.4 | 38.4 | 0.6 | 61.0*
Cn1cccc1Cc1nnc(SCC(=O)Nc2ccc3c(c2)OCO3)n1-c1ccc(F)cc1 | 0.6 | 40.5 | 0.6 | 43.9
O=S(=O)(Nc1cccc(-c2cn3cccnc3n2)c1)c1ccc(-c2ccccc2)cc1 | 0 | 80.6* | 0.2 | 99.7*
Cc1c(C(=O)N2CCN(c3ccc(F)cc3)CC2)sc2nc(-c3ccccc3)cn12 | 1.1 | 0.3 | 1 | -12.0
Cc1ccc(-c2nnc(CSc3nnc(COc4ccccc4)n3-c3ccccc3)o2)cc1 | 0 | 92.4* | 0.1 | 97.9*
CCCCN(CCCC)C(=O)c1nsnc1-c1ccccc1O | 0.6 | 37.0 | 0.6 | 43.0
Cn1c(=O)c2c(SCC(=O)N3CCCc4ccccc43)nc(C3CC3)nc2n(C)c1=O | 0.9 | -6.1 | 1.1 | 12.3
COc1ccc(NC(=O)Cn2c(C)cc(=O)c3cccc(OC)c32)cc1 | 0.9 | 3.3 | 1 | 6.4
Cc1ccc(Sc2cc(C(F)(F)F)nc(N(C)C)n2)cc1 | 1.1 | -15.6 | 1.2 | -12.5
CCOC(=O)C1CCCN(S(=O)(=O)c2ccc(Br)s2)C1 (stereo unspecified) | 0.7 | 82.6* | 0.2 | 25.8
CCOC(=O)CNC(=O)CSc1nc(Cc2cccs2)nc2ccccc12 | 0.6 | 57.6* | 0.4 | 43.8
Cc1ccc(-c2c(C(=O)N3CCOCC3)oc(=O)c3ccccc23)cc1 | 0.8 | 21.2 | 0.8 | 22.4
CC12C(=O)N(Cc3ccco3)C(=O)C1C1c3ccccc3C2c2ccccc21 (stereo unspecified) | 0.6 | 57.4* | 0.4 | 35.3
Nc1nnc(COc2cccc(C(F)(F)F)c2)s1 | 1 | 63.9* | 0.4 | 0.2
COc1cc(Cn2ccnc2)c(OC)cc1Cn1ccnc1 | 0.3 | 77.5* | 0.2 | 72.7*
CCN(CC)S(=O)(=O)c1cccc(-c2nnc(SCCOc3ccccc3)o2)c1 | 1.4 | 93.8* | 0.1 | -38.4
COc1ccc(NC(=O)CCN2CCN(S(=O)(=O)c3ccc(C(C)C)cc3)CC2)cc1 | 0.3 | 38.4 | 0.6 | 65.9*
Cc1cc(C)n2nc(SCC(=O)c3cc(C)n(-c4cc(C)on4)c3C)nc2n1 | 0.9 | 34.1 | 0.7 | 9.6
O=C(Nc1nc2ccccc2s1)C1CC(=O)N(c2ccc(F)cc2)C1 (stereo unspecified) | 0.7 | 8.0 | 0.9 | 31.6
CN(CC(=O)Nc1nc2ccccc2s1)S(=O)(=O)c1ccccc1 | 0.6 | 52.0* | 0.5 | 44.0
O=C(O)c1[nH]nc2c1COc1ccccc1-2 | 1.1 | -20.6 | 1.2 | -14.0
Cc1cc(C)c(C#N)c(SC2CCCCC2=O)n1 (stereo unspecified) | 1.2 | 61.1* | 0.4 | -18.1
Cc1ccc(C=NCc2ccncc2)c(O)c1 | 0.3 | 75.5* | 0.2 | 72.0*
c1ccc(C(CN2CCOCC2)c2ccccc2)cc1 | 0.8 | 58.4* | 0.4 | 15.4
SMILES | CYP2C9 activ | CYP2C19 inhib | CYP2C19 activ | CYP2C9 inh
COC(=O)NCCOc1cc(C)ccc1C | 1.1 | 20.9 | 0.8 | -10.7
CN(C)S(=O)(=O)N1CCN(c2cc(Cl)ccc2Cl)CC1 | 0.3 | 90.8* | 0.1 | 68.0*
CCOC(=O)C(C(=O)OCC)C(Nc1cccc(Br)c1)c1ccccc1 (stereo unspecified) | 1.1 | 8.4 | 0.9 | -8.7
c1ccc(-c2cnn3nnnc3n2)cc1 | 1.1 | -12.0 | 1.1 | -5.7
COc1ccccc1OCC(=O)Nc1ccccn1 | 1 | 9.5 | 0.9 | 4.7
c1ccc(-n2nnnc2OCCOc2nnnn2-c2ccccc2)cc1 | 0.7 | 45.8 | 0.5 | 33.7

Bioassay records as filed in PubChem BioAssay.
